Screening results as filed in PubChem BioAssay.
Rows were chosen to be rich in hits. Some 3.2% of all compounds tested hit in one or more screens of this group.
LGR2 antag: blocks bursicon-induced cAMP signaling via Drosophila LGR2; HEK293 LGR2, CRE-luciferase, bursicon-stimulated, 4 h; inhibition, % at 9.99 µM; 380,000 compounds, 0.35% hits; AID 720647;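 active = drop in luminescence signal, shown as inhibition above about 50% in the replicate tests, limit read from the data, passing the limit was not always enough; inconclusive = probably only some replicates passing the limit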;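 note: agonist challenge used bursicon conditioned medium at about half maximal strength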
EWS-Fli inh: blocks EWS/Fli oncoprotein-driven transcription. A673 NR0B1-luciferase reporter, viability-normalised. inhibition, % at 12.6 µM. 350,000 compounds, 0.67% hits. AID 651661;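 active = mean inhibition of at least 50% after viability correction, with every replicate also passing that limit; inconclusive = mean reaches 50% but only one of two replicates passes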;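 note: firefly luciferase signal divided by Alamar Blue viability fluorescence both relative to DMSO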
TROY signal inh: blocks TROY-dependent signaling in reporter cells. Q293 LMP1-TROYcd NF-kB luciferase reporter, 4 h. AID 1347056. inhibition, % at 10 µM. 360,000 compounds, 0.98% hits;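 active = compounds whose plate-normalised and pattern-corrected inhibition of the luciferase reporter signal at the single screening dose is 50% or more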
LMP1 NFkB inh: Epstein-Barr LMP1 NF-kappaB reporter inhibition; LMP1-induced NF-kappaB luciferase reporter cells, luminescence; inhibition, % at 12.5 µM; 350,000 compounds, 0.69% hits; in the data active = inhibition above about 41%; inconclusive = no clear call, values can overlap the other calls;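 note: 0% = neutral control wells and 100% = reference inhibitor control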
TWEAK-Fn14 inh: TWEAK-Fn14 signaling inhibition; AID 1159606; inhibition, % at 10 µM; TWEAK-stimulated Fn14 reporter cells, luciferase luminescence, 8 h; 360,000 compounds, 2% hits; in the data active = inhibition above about 50%
PAX8 reporter: lowers PAX8-driven luciferase in RMG-I cells. RMG-I TPO-luciferase reporter, SteadyGlo, 24 h. inhibition, % at 12.6 µM. 360,000 compounds, 1.2% hits;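 active = mean replicate inhibition at least 60% with every replicate also reaching 60%; inconclusive = only one of the two criteria is met; inactive = mean below 60% and not all replicates reaching 60%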;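 note: luciferase light reporting Pax8 driven TPO promoter activity; plate controls were median of neutral control wells for no effect and mitoxantrone controls for full effect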
* marks the source's active call; other numbers are inactive results; ? = inconclusive; nt = no result shown.

SMILES	LGR2 antag	EWS-Fli inh	TROY signal inh	LMP1 NFkB inh	TWEAK-Fn14 inh	PAX8 reporter
CCOC(=O)c1c(-c2ccc(F)cc2)csc1NC(=O)CN1C(=O)NC2(CCCCC2C)C1=O (stereo not given)	2	22	25	-12	49	99*
Cc1nnc(N/N=C/c2ccc(Br)cc2)n1N	-9	-13	-24	0	0	-3
O=C(CSc1nc2ccccc2c(=O)n1Cc1ccco1)c1ccccc1	nt	nt	15	4	52*	nt
CC(C(=O)O/N=C(\N)c1ccccn1)c1ccc([N+](=O)[O-])cc1 (stereo not given)	-15	-30	44	-1	32	-49
COc1cc(/C=C2/CC/C(=C/c3ccc(O)c(OC)c3)C2=O)ccc1O	-1	59*	15	-1	29	71*
Cc1cccc(NC(=O)CSc2nc3ccccc3c3nc(CCc4c(C)n[nH]c4C)nn23)c1	nt	nt	1	22	60*	nt
O=C(COc1ccccc1-c1ccccc1)N/N=C/c1cccc2ccccc12	nt	nt	28	7	18	nt
COc1ccc(CN(C)C[C@@H]2Oc3ccc(NC(=O)CCN4CCOCC4)cc3C(=O)N([C@@H](C)CO)C[C@H]2C)cc1	17	-5	nt	nt	nt	-14
Nc1cc2c3ccccc3ccc2c2ccccc12	86*	-72	37	-48	103*	-143
CO[C@H]1CN(C)C(=O)c2cc(NC(=O)Nc3ccccc3F)ccc2OC[C@@H](C)N(CC2CC2)C[C@H]1C	-6	-4	nt	nt	nt	-3
COc1cc2cc(C(=O)Nc3ccc4c(c3)OCCO4)[nH]c2cc1OC	23	nt	77*	45*	93*	-31
Nc1ccccc1SC1CC(=O)N(c2ccccc2Cl)C1=O (stereo not given)	6	-10	-1	47*	14	-5
C[C@@H]1CCCCO[C@@H](CN(C)Cc2ccc(Cl)c(Cl)c2)[C@H](C)CN([C@@H](C)CO)C(=O)c2cc(NC(=O)NC3CCCCC3)ccc2O1	9	4	nt	nt	nt	68*
C[C@H](CO)N1C[C@H](C)[C@@H](CN(C)C(=O)Nc2ccc(F)cc2)OCCCC[C@H](C)Oc2ccc(NS(=O)(=O)c3cccs3)cc2C1=O	3	-4	nt	nt	nt	-15
O=c1cc(-c2ccc(O)cc2)oc2c1ccc1ccccc12	-22	-16	63*	-2	38	-52
Cc1cc(C)c(O)c(NC(=S)NC(=O)Cc2ccccc2)c1	7	-8	-21	1	72*	-36
O=C(CCS(=O)(=O)c1ccccc1)Nc1nncs1	2	-27	-19	15	-9	67*
CO[C@H]1CN(C)C(=O)c2cc(NC(=O)c3ccc(F)cc3)ccc2OC[C@H](C)NC[C@H]1C	14	-3	nt	nt	nt	-6
O=C(NCCc1ccccc1F)c1ccc2c(c1)OCCO2	102*	90*	86*	85*	108*	110*
CC(C)CC#Cc1cnc2c(c1)C(=O)N([C@@H](C)CO)C[C@@H](C)[C@@H](CN(C)C(=O)CN1CCOCC1)O2	-1	1	nt	nt	nt	nt
O=C(C[C@H]1C[C@H]2c3cc(NC(=O)CC4CC4)ccc3O[C@H]2[C@@H](CO)O1)NCc1ccccc1F	-8	-12	nt	nt	nt	nt
Cc1cccc(-c2ccc([C@H]3[C@@H](CO)N4CCCCN(S(=O)(=O)c5cccc(C)c5)C[C@H]34)cc2)c1	11	21	nt	nt	nt	-19
CC(=O)N1[C@@H]2CN(C(=O)c3ccccc3)c3ccccc3[C@@H]2[C@@H]1CO	4	-6	nt	nt	nt	-3
CO[C@H]1CN(C)C(=O)c2cc(NS(=O)(=O)c3ccc(F)cc3)ccc2OC[C@H](C)NC[C@@H]1C	15	0	nt	nt	nt	2
COCCN(CC(=O)NC1CCCCC1)C(=O)/C=C/C(=O)c1ccc(OC)cc1O	?	39	58*	17	74*	91*
COc1cc(NC(=O)CN2CCN(S(=O)(=O)c3ccc(C(C)C)cc3)CC2)cc(OC)c1	nt	nt	-3	-9	-6	nt
CCCNC(=O)N[C@H]1CC[C@H](CCn2cc(C3CCCCC3)nn2)O[C@@H]1CO	-11	1	nt	nt	nt	2
Cc1ccc[n+](CC(=O)c2ccc(-c3ccccc3)cc2)c1	5	nt	-6	-2	-6	18
O=C(Nc1nccs1)c1ccc(Br)c(S(=O)(=O)N2CCCC2)c1	8	nt	4	-2	97*	-16
COCC#Cc1ccc2c(c1)O[C@@H](CN(C)C(=O)C1CCC1)[C@H](C)CN([C@H](C)CO)S2(=O)=O	-16	-6	nt	nt	nt	nt
